# Assay outcomes (PubChem BioAssay)
# ABCB6 inh 2: ABCB6 transporter inhibitors, primary screen, K562-ABCB6 cells, flow cytometry, MLPCN library; AID 602162, 2011; 360,000 compounds, 0.19% hits; fluorescence ratio to DMSO, % at 10 µM; K562-ABCB6 porphyrin accumulation, 1 h; hits give low values; ATP-binding cassette sub-family B member 6 (Homo sapiens), Q9NP58;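 active = fluorescence ratio to DMSO below 75%, the collection mean minus 3 SD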;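 also: signal is porphyrin accumulated inside mitochondria; lower ratio means ABCB6 inhibition with less porphyrin fluorescence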
# PHOSPHO1 inh: PubChem AID 1565; Phosphoethanolamine/phosphocholine phosphatase (Homo sapiens), Q8TCT1; recombinant PHOSPHO1, absorbance phosphatase assay; 290,000 compounds, 1.1% hits; inhibition, % at 13.3 µM; in the data active = inhibition above about 60%
# MLLE-PAM2 inh: inhibitors of PABP1 MLLE–PAM2 peptide binding, primary screen, biochemical, fluorescence polarization, FITC-PAM2, GST-MLLE; Polyadenylate-binding protein 1 (Homo sapiens), P11940; inhibition, % at 20 µM; 360,000 compounds, 0.36% hits; AID 588489, 2011; in the data active = inhibition above about 35%, passing the limit was not always enough
# Target sequence (P11940 whole entry, looked up): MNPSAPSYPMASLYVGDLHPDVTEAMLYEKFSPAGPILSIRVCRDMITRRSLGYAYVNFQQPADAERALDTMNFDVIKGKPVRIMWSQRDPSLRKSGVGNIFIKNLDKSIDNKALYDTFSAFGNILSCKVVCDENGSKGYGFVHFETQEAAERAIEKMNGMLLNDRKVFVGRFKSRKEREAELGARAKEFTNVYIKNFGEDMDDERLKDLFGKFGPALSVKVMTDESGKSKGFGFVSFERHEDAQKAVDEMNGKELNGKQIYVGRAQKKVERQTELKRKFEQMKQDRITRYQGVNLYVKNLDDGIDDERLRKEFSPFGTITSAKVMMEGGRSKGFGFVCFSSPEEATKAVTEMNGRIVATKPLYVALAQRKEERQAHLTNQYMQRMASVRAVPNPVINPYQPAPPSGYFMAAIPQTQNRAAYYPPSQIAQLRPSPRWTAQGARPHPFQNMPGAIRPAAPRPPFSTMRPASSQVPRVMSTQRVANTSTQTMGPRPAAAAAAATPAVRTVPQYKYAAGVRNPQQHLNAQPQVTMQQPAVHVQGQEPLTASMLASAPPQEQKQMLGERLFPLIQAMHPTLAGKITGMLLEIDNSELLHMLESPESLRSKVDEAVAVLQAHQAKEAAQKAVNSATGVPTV
# PABP polyA inh: PABP poly(A) RNA binding inhibitors, primary screen, biochemical, fluorescence polarization, uHTS | Polyadenylate-binding protein 1 (Homo sapiens), P11940 | calls only at 35 µM | 290,000 compounds, 1% hits;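 also: calls also rest on retests at 20 µM and on dose response follow-up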
# eIF4H inh: human eIF4H binding inhibitors, primary screen, translation initiation inhibitor project, biochemical, uHTS, fluorescence polarization. AID 2012, 2009. 290,000 compounds, 0.94% hits. inhibition, % at 35 µM. eIF4H fluorescence polarization binding assay. Eukaryotic translation initiation factor 4H (Homo sapiens), Q15056;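 also: calls also rest on retests at 20 µM and on dose response follow-up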
# AI-2 QS modul: Vibrio harveyi AI-2 quorum sensing modulators, primary screen, JMH597 strain, luminescence/OD600 ratio. activity change, % at 7.5 µM. 300,000 compounds, 0.4% hits. Vibrio harveyi JMH597 AI-2 luminescence/OD600 ratio, 9 h; hits give low values; strain lacks LuxN and CqsS sensors; 0 = neutral-control median; in the data active = activity change below about -75%, passing the limit was not always enough;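 also: luminescence divided by OD600 gain over 9 h not by final OD600 alone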
# Numbers stand for hits; . = inactive; ? = inconclusive; / = no result given; + = active, no number. In the library only some 2.6% were active in any assay of this set; here they are far more common. Unless noted, no rule for the calls is given here.
SMILES,ABCB6 inh 2,PHOSPHO1 inh,MLLE-PAM2 inh,PABP polyA inh,eIF4H inh,AI-2 QS modul
Cc1ccc(C(=O)CSC2=C(C#N)C(c3ccco3)C3=C(CC(C)(C)CC3=O)N2)cc1 (stereo not given),.,76,.,.,.,.
Cc1ccc(C(=O)Cn2nnc(-c3ccccc3-n3cnnn3)n2)cc1,.,.,.,.,.,.
COc1ccc(C(=O)N2CCC(C)(C(=O)O)C2)cc1OC (stereo not given),.,/,.,/,/,/
CCC(SCC(=O)OC)C(=O)Nc1nnc(C(C)C)s1 (stereo not given),.,.,39.4,.,.,.
COc1cccc(CNC(=O)[C@@H]2CCCN2C(=O)[C@H]2CCCCN2C(=O)c2cccc(OC)c2)c1,.,/,/,/,/,/
COc1cccc2c1O/C(=N\O)C(C(=O)Nc1ccc(C)cc1)C2 (stereo not given),.,/,.,.,.,-89
CCn1c(=S)[nH]c2ccccc21,.,71,.,.,.,.
O=C(N/N=C/c1ccc(-c2ccc(Cl)c(C(=O)O)c2)o1)c1cc2c(ccc3ccccc32)o1,.,.,.,+,76,.
NC(Cc1ccc(Cl)cc1)c1csc(Nc2ccc(C(=O)NCCCO)cn2)n1 (stereo not given),.,/,.,/,/,/
OC(COc1ccccc1)CSc1ncn[nH]1 (stereo not given),.,.,.,.,.,.
S=C(NCc1cccnc1)Nc1ccc(Oc2ccccc2)cc1,.,.,.,.,.,.
Cc1ccc(S(=O)(=O)NCCN=C(CN2CCCC2)NS(=O)(=O)c2ccc(C)cc2)cc1,66,.,.,.,.,/
O=C(COc1ncnc2ccccc12)Nc1ccc(S(=O)(=O)N2CCOCC2)cc1,.,.,.,.,.,-92
Cc1cn([C@H]2C[C@H](O)[C@@H](CNCc3ccccc3OCCCN3CCOCC3)O2)c(=O)[nH]c1=O,.,/,.,/,/,/
NS(=O)(=O)c1ccc(Cc2ncc(C(F)(F)F)cc2Cl)s1,.,.,.,.,.,.
CCNC(=O)c1c(N)sc2c1CCCCC2,/,.,/,+,62,.
COc1ccc(-c2nc3ccc(C)cn3c2Cc2ccccc2)cc1OC,.,/,.,/,/,/
CCOC(=O)CSc1n[nH]c(=S)s1,.,60,.,.,.,.
N#Cc1cc2c(nc1SCc1nc3ccccc3[nH]1)CCC2,/,74.0,/,.,.,.
CC(C)(C)c1ccc(OCC(=O)N2CCN(c3ccccn3)CC2)cc1,.,/,.,/,/,/
Cc1nn(C)c2c(=O)c(=O)c2n(C)[nH]1,.,.,.,.,.,.
COc1cccc(N2CC(=O)N(c3cccc(OC)c3)CC2=O)c1,.,60,.,.,.,.
C=CCn1c(-c2cccc(OC)c2OC)n[nH]c1=S,.,.,.,?,.,.
O=S(c1cc(Cl)cc(Cl)c1O)c1cc(Cl)cc(Cl)c1O,.,/,/,/,/,/
CC(NC(=O)NC(=O)c1cccc([N+](=O)[O-])c1)C1CC1 (stereo not given),.,75,.,.,.,.
COc1ccc(N2CSC3=C(C#N)C(c4cc(OC)ccc4OC)CC(=O)N3C2)c(OC)c1 (stereo not given),74,94,.,.,.,.
COc1ccccc1NC(=O)c1cc(C(=O)Nc2ccccc2OC)n(C)n1,.,/,.,/,/,.
CCOC(=O)[C@H]1[C@H]2COc3cc(OC)ccc3[C@@H]2N2C(=O)N(c3cccc(F)c3)C(=O)[C@@]12C,.,/,.,/,/,/
Cc1noc(C)c1-c1ccc(C(=O)NCCN2CCOCC2)c2occc12,.,/,.,/,/,/
